PubChem BioAssay AID493073 (Broad Institute, 2011)
In all, about 1,200 compounds went through this assay and about 810 (68%) were called active. No rule for the calls is given here. So high a share suggests a set chosen from earlier hits. A selection follows. Measured potencies and affinities stand elsewhere.

experiment: TRPM1 promoter luciferase signal decrease, dose response, MITF inhibitor project, cell-based, SK-MEL-5, cherry-picked, set 3 (AID 493073); conditions: SK-MEL-5 TRPM1 promoter luciferase, 24 h; series mostly up to 35 µM

outcome, inactive:
COCCNC(=O)c1cc2sc3ccccc3c2s1
FC(F)(F)Oc1ccc(-c2cn3cccnc3n2)cc1
O=C(CNC(=O)c1ccc(Br)cc1)c1ccccc1
Clc1ccccc1CSc1nnc(-c2ccncc2)o1
Cc1ccc(C(=O)Nc2nc3ccc(Cl)cc3s2)o1
O=C(Nc1nc2ccccc2s1)Nc1ccc(F)cc1F
Cc1ccc2nc(NC(=O)c3ccc(Br)o3)sc2c1
COC(=O)c1ccc(COc2ccc(C)cc2[N+](=O)[O-])o1
Cc1cc(NC(=O)c2ccc(Cl)cc2Cl)no1
COc1ccc2oc3ccc(OC)cc3c(=O)c2c1
O=C(Nc1cccnc1Cl)c1cc(-c2ccco2)on1
CC1CCN(c2ccc(NC(=O)c3cccnc3)cc2)CC1
NNC(=O)Cn1c(SCc2ccccc2)nc2ccccc21
COC(=O)c1ccc(COc2ccc3c(c2)CCC3)o1
O=C(Nc1nc2ccsc2c(=O)s1)C1CCC1
O=C(O)C1CCN(C(=O)OCc2ccccc2)CC1
Clc1ccc(-c2nc(-c3ccncc3)no2)c(Cl)c1
Cc1ccc(-c2nc(-c3ccncc3)no2)cc1C
Fc1ccccc1-c1nc(-c2ccncc2)no1
CCOc1ccccc1-c1nc(-c2ccc(C)nc2OC)no1
Cc1ccc(SCCC(=O)N2CCC(C)CC2)cc1
O=C(Nc1ccc(Cl)cc1)C1C2CCCCC21 (stereo not drawn)
N/C(=N\OC(=O)c1ccncc1)c1cccc([N+](=O)[O-])c1
N/C(=N\OC(=O)c1ccccc1Cl)c1cccc([N+](=O)[O-])c1
CCn1c(=O)c(C(=O)NCc2ccccc2Cl)c(O)c2ccccc21
Cc1ccc(SCc2cn3cc(Cl)ccc3n2)cc1
N/C(=N\OC(=O)c1cccc(F)c1)c1cccc([N+](=O)[O-])c1
Cc1ccccc1OCc1nc2c3cnn(C)c3ncn2n1
Cc1ccc(OCCNCc2ccccc2)c(C)c1
CC(C)(C)c1ccc(OCCn2ccccc2=O)cc1
COc1ccc(NC(=O)c2cc(-c3ccccc3Cl)on2)cc1
O=C1c2ccccc2C(=O)N1CCOc1ccccc1
CC(C)c1nnc(NC(=O)CCC2CCCCC2)s1
CC(C)(C)C1CCC(OC(=O)CN2CCCCC2)CC1 (stereo not drawn)
COc1ccc(C2C(C#N)=C(N)Oc3c2oc(CO)cc3=O)cc1 (stereo not drawn)
CC(=O)c1ccc(N/C=C/C(=O)c2ccc(Br)cc2)cc1
O=C(Nc1ccc2ncccc2c1)c1ccccc1Br
Oc1ccccc1/C=N/Nc1cccc2cccnc12
Cc1ccc2nc(Cc3ccc(N)cc3)oc2c1
CCOc1ccccc1NC(=O)C1C2CCC(O2)C1C(=O)O (stereo not drawn)
COc1ccc(-c2cc(-c3ccc(OC)c(OC)c3)n[nH]2)c(O)c1
COc1ccc(C(=O)NCCSc2ccccc2C)cc1
COc1ccc(C(=O)NCC(=O)c2ccccc2)cc1
COc1cccc(CNc2nc3ccccc3n2C)c1O
Cc1cc(C)c2c(N)c(C(=O)N/N=C/c3ccccc3)sc2n1
Cc1cc(C(F)(F)F)c2c(N)c(C(=O)Nc3cc(C)on3)sc2n1
CCc1cc(C=NC2CCCCC2)c(O)s1
Cc1ccccc1NCc1nc2ccccc2n1C
O=C(NCc1ccco1)c1ccc(COCC(F)(F)F)cc1
CN(C)c1ccc(/C=C/c2cccc[n+]2[O-])cc1
Cc1ccc(O)c(NC(=O)c2ccc3c(c2)C(=O)N(CC(C)C)C3=O)c1
Clc1nccnc1N/N=C/c1ccc(Br)cc1
COc1cccc(/C=N/NC(=O)c2cccs2)c1
N/C(=N\OC(=O)Cc1cccs1)c1ccccc1
COc1cccc(-c2ccc3c(N)c(C(=O)NC4CC4)sc3n2)c1
O=C(NC1CCCCC1)c1cc2cc(Br)ccc2o1
O=C(NC1CCCCCC1)c1cc2ccccc2oc1=O
N#C/C(C(=O)c1ccccc1)=C1/CCCCCN1
CCOc1ccc(N=C(C)C2=C(O)c3ccccc3C2=O)cc1
Cn1c(COc2ccccc2Br)nc2ccccc21
NC(=O)c1c(NC(=O)c2cccnc2)sc2c1CCCCC2
CCOc1cc(/C=N/N=C(N)N)ccc1OCc1ccc(Cl)cc1
Cc1ccc(COc2ccc(C)nc2[N+](=O)[O-])cc1
O=C(Nc1ccc(Cl)cc1)N1CC=CCC1
CC(C)(CO)NC(=O)c1ccc2nc(Cc3cccc(Cl)c3)oc2c1
Cc1ccc(C(=O)c2coc3ccc(O)c(Cl)c23)cc1
OCc1ccc(N=Nc2ccccc2)cc1
Cc1ccc(OCCCCN2CCCCC2)c(Br)c1
O=C(Cc1cccs1)NCc1ccc(Cl)cc1Cl
O=C(CCC(=O)c1ccc[nH]1)c1ccc(Cl)cc1
COc1nc(NC2CCCCC2)nc(NC(C)(C)C)n1
C#Cc1cccc(NC(=O)CSc2nnc(-c3ccc(C(F)(F)F)cn3)o2)c1
COc1ccc(NCc2nc3ccccc3n2C)cc1
Cn1c(COc2ccccc2)nc2ccccc21
COc1cc(CN2CCC(C(=O)NCCC(C)C)CC2)ccc1OCc1ccccc1
COc1cccc(/C=C/C(=O)c2ccc3c(c2)OCCO3)c1OC
COc1ccc(C(=O)Nc2ccc3c(c2)OCCO3)cc1Br
COc1ccc(N(CC(=O)NCC2CCCO2)S(=O)(=O)c2ccccc2)cc1OC (stereo not drawn)
CC(=O)Nc1cccc(-c2nnc(-c3ccccc3)o2)c1
O=C(CN1CCCCC1)Nc1scc2c1c(=O)oc1ccccc12
CCN(CC)CCNC(=O)C1CCN(S(=O)(=O)c2c(C)noc2/C=C/c2ccccc2F)CC1
Cc1cc(/C(N)=N/OC(=O)Nc2ccc(Cl)cc2)no1
Cc1cccc(NC(=O)c2cnn(-c3ccccc3)c2C)c1C
Cc1ccsc1C(=O)OCC(=O)Nc1sccc1C(N)=O
CCCCC(=O)N/C(N)=N/c1nc2ccccc2o1
O=C(NCC1CCCO1)c1cc(-c2ccc(Cl)cc2Cl)on1 (stereo not drawn)
Cc1ccc(-c2nc(C#N)c(NCc3ccco3)o2)cc1
Cc1cccc(-c2nc(C#N)c(NCc3ccco3)o2)c1
O=C(Nc1ccc2nn(-c3ccccc3)nc2c1)c1ccco1
CNc1oc(/C=C/c2cccc(OC)c2)nc1C#N
Cc1cc(Cl)ccc1NC(=O)c1ccc2c(c1)OCO2
CC(C)C(=O)Nc1cccc(NC(=O)c2cc3ccccc3o2)c1
N=c1n(CC(=O)c2ccc([N+](=O)[O-])cc2)c2ccccc2n1Cc1ccc(Cl)cc1
O=C1CN(c2ccccc2)C(=S)N1C(=O)c1ccc(Br)cc1
Cc1c(C=O)c2cc(OCc3ccccc3)ccc2n1C
CC1CCCC(C)N1CCCNC(=O)c1cc2c(s1)-c1ccccc1OC2 (stereo not drawn)
COc1ccccc1/C=C/C=N/NC(=O)c1cccs1
Cc1ccc(SCCSc2ncccn2)cc1
CC(C)(C)c1cc(NCCCn2ccnc2)n2ncc(-c3ccccc3)c2n1
Nc1c(-c2ccccc2)cnc2c(-c3ccccc3)cnn12
c1cc(CSc2nnc(-c3ccc4c(c3)OCO4)o2)ccn1
O=C(Nc1nc2ccccc2s1)c1ccccc1[N+](=O)[O-]
Cc1ccc(NC(=O)Nc2ccccc2)nc1
COc1cc(SC)ccc1C(=O)NCCOc1ccccc1Cl
Cc1cnn(C(=S)NCCc2ccccc2)c1
COc1ccc(C)c2sc(N(CCN(C)C)C(=O)/C=C/c3cccs3)nc12
CN(C)CCCN(C(=O)CCc1ccccc1)c1nc2ccc(Br)cc2s1
O=C(CSC(=S)N1CCCCC1)c1c(F)cccc1F
COc1ccc(CNC(=O)CN2C(=O)C3C4C=CC(C4)C3C2=O)cc1 (stereo not drawn)
COC(=O)c1c(C)[nH]c(/C=N/Nc2ccccc2)c1C
COc1cc(CN2CCC(C(N)=O)CC2)ccc1OCc1ccccc1
O=C(Nc1cc2c(cc1Cl)OCCO2)c1ccco1
CCOC(=O)c1sc(-c2ccccc2)cc1N
Cc1nn2c(N)c(-c3ccccc3)cnc2c1-c1ccccc1
CC(=O)Nc1cccc2c1Cc1ccccc1-2
CN(C)CCNC(=O)COc1ccc(C23CC4CC(CC(C4)C2)C3)cc1
Cc1ccc(-n2ncc3c(SCC(N)=O)ncnc32)cc1C
Cn1c(/C=C/c2ccc(Cl)cc2)nc2ccccc2c1=O
Fc1cccc(Cl)c1CSc1nnc(-c2ccncc2)o1
Cc1ccc(OCC(=O)Nc2ccccc2F)cc1
CSc1nc(N)n2nc(-c3ccc(Cl)cc3)cc2n1
O=[N+]([O-])c1ccccc1OCCOc1ccccc1[N+](=O)[O-]
COc1ccc(NC(=O)Nc2ccc(F)c(F)c2)c(OC)c1
O=C(CCCc1ccccc1)N1CCN(C2CCCCC2)CC1
O=C(c1cc2ccccc2oc1=O)N(Cc1ccccc1)C1CCS(=O)(=O)C1 (stereo not drawn)
c1ccc(OCc2nc3ccccc3[nH]2)cc1
N=C1C(c2nc3ccccc3[nH]2)=C(O)CN1C1CCCCC1
Cc1c(C(=O)N(CCO)Cc2ccccc2)oc2c(F)cccc12
